Experiment in all cases: NCI-60 one-dose screen, 48 h (100 = growth as untreated, 0 = no growth, -100 = all killed)
Holding throughout (settings): 10 µM unless noted

Assay [1] has as its system DU-145 prostate.
Assay [2] concerns K-562 leukemia.
Assay [3] relates to MALME-3M melanoma.
Assay [4] deals with MDA-MB-231 breast.
For assay [5], the system named is RXF 393 renal.
Assay [6] relates to SF-268 CNS.
In assay [7] the test system is SF-539 CNS.
For assay [8], the system named is UACC-257 melanoma.
For assay [9], the system named is M14 melanoma.
Assay [10] deals with HCT-15 colon.
Assay [11] concerns HT29 colon.
The subject of assay [12] is SNB-19 CNS.
The subject of assay [13] is U251 CNS.
In assay [14] the test system is SK-MEL-5 melanoma.
Assay [15] has as its system UACC-62 melanoma.
Assay [16] concerns LOX IMVI melanoma.
Assay [17] deals with SK-MEL-28 melanoma.
Assay [18] deals with SNB-75 CNS.
Assay [19] relates to PC-3 prostate.
Assay [20] concerns SF-295 CNS.

Compounds without any hit were thinned out: in the full panel of roughly 83,000, 20% have a hit.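 Single-dose data. Exposure time 48 hours. Values below 10 considered active.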 Values without a mark were called inactive. The source made the active and inactive calls.

As for `O=C(C(Br)C(Br)c1ccccc1)C(Br)C(Br)c1ccccc1` (stereo not given), the growth in [1] was -26.4% (active); in assay [2], -17.5% (active); in assay [3] it was -69.5% (active); in [4] it was -16.5% (active); in [5], -85.1% (active); in assay [6], -1.83% (active). The growth in [7] is -42.5% (active); in assay [8], -67.3% (active); in assay [9], 1.62% (active); in [10] it was -66.4% (active); in [11] it was -76% (active); in [12], 72.8%. Further, the growth was 4.89% (active) in assay [13]; 2.03% (active) in assay [14]; -83.5% (active) in assay [15]; -79.1% (active) in assay [16]; -35.6% (active) in assay [17].

Regarding `CN1CCN(Cc2ccc(NC(=O)c3cncc(C#Cc4ncc5cnccn45)c3)cc2C(F)(F)F)CC1`, the growth is 46.8% in assay [1]; 8.73% (active) in [2]; 14.7% in [3]; 25.6% in assay [4]; 51.1% in assay [5]; 56.4% in assay [6]. Also, the growth in assay [7] was 37.8%; in [8], 55.3%; in assay [9], 9.27% (active); in [10], 56.7%; in assay [18], 38.1%; in assay [12], 94.5%. The growth in assay [13] was 64.2%; in [19] it was 54.9%; in [14], 55.3%; in [15], 57.3%; in assay [16], 26.5%; in [17] it was 38.1%.

With `CCn1c(CN2CCN(Cc3ccccc3)CC2)nc2cc(NC(=O)c3cccs3)ccc21`, the growth in assay [1] was -57.7% (active); in assay [2] it was -27.5% (active); in assay [3], -72.8% (active); in assay [4], -90.6% (active); in [5], -92.4% (active); in assay [6], -88.3% (active). The growth is -69.8% (active) in assay [7]; -80.1% (active) in [8]; -64.6% (active) in [9]; 3.47% (active) in [10]; -55.6% (active) in [11]; -41.7% (active) in [12]. Moreover, the growth is -91.4% (active) in [13]; -51.5% (active) in assay [19]; -98.9% (active) in assay [14]; -92.8% (active) in assay [15]; -89.7% (active) in assay [16]; -91.2% (active) in assay [17].

With `COc1ccc(/C=c2\c(=O)n(-c3ccccc3)c3nn4c(n23)=NNC42CCCCC2)cc1`, the growth in assay [1] was 106%; in assay [2] it was 109%; in assay [3], 97.8%; in [4] it was 87.3%; in assay [5], 110%; in [6], 92%. Moreover, the growth in assay [7] is 102%; in assay [8] it was 111%; in assay [9] it was 102%; in assay [10], 102%; in assay [11], 106%; in assay [18] it was 87.7%. The growth in [13] is 103%; in assay [19], 90.1%; in assay [14], 100%; in assay [15], 93.2%; in assay [16], 95.1%; in [17], 111%.

As to `O=C(Nc1ccc(Cl)c(C(F)(F)F)c1)c1ccc(Nc2ccc(Cl)nn2)cc1`, the growth was 76.7% in assay [1]; 44.2% in assay [2]; 106% in [3]; 59.3% in [4]; 47.8% in [5]; 80.7% in assay [6]. Besides, the growth in assay [7] was 68.1%; in assay [8], 74.6%; in [9], 57.4%; in assay [10] it was 46.4%; in assay [18], 84.2%; in [12], 76.7%. In addition, the growth in [13] was 51.5%; in assay [19], 49.6%; in assay [14] it was 59.6%; in assay [15] it was 51.9%; in assay [16], 54.7%; in [17] it was 72.5%.

For the compound `O=C(Nc1ccccc1)C(CCCCN1C(=O)c2ccccc2C1=O)N1C(=O)c2ccccc2C1=O` (stereo not given), the growth in assay [1] was 95.4%; in assay [2] it was 82.8%; in [4] it was 109%; in [5], 110%; in assay [6], 99.8%; in assay [20], 101%. Also, the growth in [7] is 111%; in [8], 106%; in assay [9] it was 105%; in [10] it was 102%; in assay [11], 107%; in assay [18], 88.5%. For the same compound, the growth in [12] was 101%; in [13], 102%; in assay [14], 101%; in assay [15] it was 98.9%; in [16] it was 101%; in [17] it was 107%.

On to `COc1ccc(/C=C2\CCCC3=C2N=C2SC(C)=NN2C3c2ccc(OC)c(OC)c2)cc1OC` (stereo not given), for which the growth was 16.1% in [1]; 14.5% in assay [2]; 28.6% in assay [4]; 40.4% in [5]; 39% in assay [6]; 25.3% in assay [20]. Moreover, the growth in [7] was 6.88% (active); in assay [8], 51.9%; in assay [9], 19.8%; in assay [10] it was 28.3%; in assay [11], 4.84% (active); in assay [18], 27.7%. In addition, the growth in assay [12] is 45%; in assay [13], 15.5%; in [19], 40%; in assay [14], 24.2%; in assay [15] it was 34.6%; in assay [16], 1.41% (active). Also, the growth in [17] is 58.9%.

Regarding `Cc1cccc(C(=O)O)n1`, the growth in assay [1] is 116%; in assay [2], 102%; in assay [3], 111%; in [4] it was 120%; in [6], 107%; in assay [20], 98%. Further, the growth in assay [7] was 99.7%; in assay [8], 105%; in assay [9] it was 108%; in assay [10] it was 99.4%; in assay [11], 112%; in assay [18], 103%. Also, the growth was 97.6% in [12]; 105% in assay [13]; 117% in assay [19]; 98.3% in assay [14]; 101% in [15]; 101% in [16]. In addition, the growth in assay [17] was 123%.
